Laboratory results as given in PubChem BioAssay AID540276 (National Center for Advancing Translational Sciences (NCATS), 2011).
About 5,400 (1.8%) of roughly 300,000 compounds were called active. Another 28% or so got no clear call; they are omitted. Calls follow the shape of the full dose curve; tested in HEK293 cells. The sample as a whole holds a higher share of actives than the screen did.

Test: qHTS for inhibitors of binding or entry into cells for Marburg Virus
Settings: Marburg virus pseudotyped entry inhibition, cell reporter; series mostly up to 37.8 µM; activity change, negative = inhibition: at the top concentration
% is scaled to controls: 0 for no effect and ±100 for the full control effect; potency is read from the fitted curve at half-maximal effect.

Row | SMILES | activity change, negative = inhibition | Potency
1 | CCC(=O)N(Cc1ccccc1)c1ccccn1 | 9.74% (inactive) | 
2 | Cn1c(N)cc(=O)n(C)c1=S | -7.14% (inactive) | 
3 | COc1ccc(C)cc1N(CC(=O)N1CCCC1)S(=O)(=O)c1ccccc1 | 4.32% [at 46.1 µM] (inactive) | 
4 | Cc1ccc(C)c(NC(=O)C2CCCN2C(=O)OC(C)(C)C)c1 (centres undefined) | 0% (inactive) | 
5 | CC(C)c1ccc(/C=C/C(=O)NCCCN2CCOCC2)cc1 | -28.2% (inactive) | 
6 | COc1ccc2oc(N)nc2c1 | 10.7% (inactive) | 
7 | COc1ccc(-c2csc(NC(=O)COC(=O)Cc3ccc(Cl)cc3Cl)n2)cc1 | -5.49% (inactive) | 
8 | C[N+](C)(CCCCCC[N+](C)(C)CCCN1C(=O)c2cccc3cccc(c23)C1=O)CCCN1C(=O)c2cccc3cccc(c23)C1=O |  | 5.01 µM (active)
9 | Cc1cccc(N2C(=O)C[C@@H](N3CCN(Cc4ccc(Cl)cc4)CC3)C2=O)c1 | -3.25% (inactive) | 
10 | O=C(COc1ccc(Br)cc1F)NCC1(N2CCCCC2)CCCCC1 |  | 10 µM (active)
11 | COc1ccc(Cl)cc1NC(=O)CN1CCN(C(=O)N2CCOCC2)CC1 | 24.5% (inactive) | 
12 | CCOc1ccc(NC(=O)c2cn(C3CCCCC3)c(=O)c3c2c2ccccc2n3C)cc1 | 0.938% [at 46.1 µM] (inactive) | 
13 | Cc1c(C)c2c(c(C)c1O)CC[C@@](C)(CN1CCN(c3cc(N4CCCC4)nc(N4CCCC4)n3)CC1)O2 |  | 10 µM (active)
14 | CCC(=O)Nc1ccc(S(=O)(=O)Nc2c(NC)c3ccccc3oc2=O)cc1 | -29.2% [at 46.1 µM] (inactive) | 
15 | COc1ccc(S(=O)(=O)N2CCN(CC(=O)N3CCOCC3)CC2)cc1OC | -5.82% (inactive) | 
16 | CC1CN/C(=C\C(=O)c2ccc(Br)cc2)C(=O)N1 (centres undefined) |  | 2.24 µM (active)
17 | COc1ccc(C(C(=O)NCC2CCCO2)N(C(=O)Cn2nnc3ccccc32)c2ccc(NC(C)=O)cc2)cc1OC (centres undefined) | -1.63% [at 46.1 µM] (inactive) | 
18 | N[C@@H](Cc1ccccc1)C(=O)N1CCC(C(=O)NCC(=O)Nc2ccc(F)cc2)CC1 | 6.98% [at 46.1 µM] (inactive) | 
19 | Cc1cccc(Cn2c(SCCO)nc3c2c(=O)n(C)c(=O)n3C)c1 | -9.74% (inactive) | 
20 | COc1cc(/C=N\Nc2nc(-c3cccs3)c(NC(C)=O)s2)ccc1O | 11.4% [at 46.1 µM] (inactive) | 
21 | COC(=O)c1ccc(COc2ccc(/C=N/NC(=O)C(=O)Nc3ccc(OC)cc3)cc2OC)o1 | -1.32% [at 46.1 µM] (inactive) | 
22 | Cn1c(=O)c2c(nc(NCCc3ccccc3)n2Cc2ccccc2)n(C)c1=O |  | 7.3 µM (active)
23 | Cc1ccc(CNC(=O)C(=O)c2cn(CC(=O)N3CCCC3)c3ccccc23)cc1 | -19.2% (inactive) | 
24 | Cc1cc(C)c(S(=O)(=O)N(C)CC(=O)NCC2CCCO2)c(C)c1 (centres undefined) | -8.6% [at 46.1 µM] (inactive) | 
25 | CC(=O)Nc1ccc(Nc2ncnc3c2nnn3Cc2ccccc2Cl)cc1 | -1.38% [at 46.1 µM] (inactive) | 
26 | COc1ccccc1OCCNCC(O)COc1cccc2[nH]c3ccccc3c12 (centres undefined) |  | 11.6 µM (active)

Row | SMILES | activity change, negative = inhibition | Potency
27 | CCc1ccc(N2CC(C(=O)N3CCCCCC3)CC2=O)cc1 (centres undefined) | 11% [at 46.1 µM] (inactive) | 
28 | CN(CC(=O)NCCc1ccc(S(N)(=O)=O)cc1)CC(=O)Nc1ccc(Cl)cc1 | 12.9% (inactive) | 
29 | CC(C)CN1CC(C)C(=O)N(c2ccccc2)C1=S (centres undefined) | 0.536% [at 46.1 µM] (inactive) | 
30 | CCN(CCCNC(=O)c1cc2c(=O)n(CC)c3ccccc3c2s1)Cc1ccccc1 |  | 4.47 µM (active)
31 | O=C(CN(Cc1ccccc1)C(=O)CCC(=O)Nc1ccccn1)NCCc1ccccc1 | 0.694% [at 46.1 µM] (inactive) | 
32 | O=C(CC(=O)Nc1ccc(Cl)c(Cl)c1)N/N=C/c1ccc(O)cc1 | -16.3% (inactive) | 
33 | COC(=O)c1ccc(CSc2nc3ccccc3c(=O)n2-c2cccc(OC)c2)o1 | -26.9% (inactive) | 
34 | COc1cc2c(cc1OC)/C(=C/C(=O)c1ccc(NC(C)=O)cc1)NCC2 | -26.2% (inactive) | 
35 | CC(C)c1ccc(Cn2c(COc3ccccc3)nc3ccccc32)cc1 | -19.3% [at 46.1 µM] (inactive) | 
36 | Cc1nnc(SCC(=O)N2c3ccccc3C(C)(c3ccc(Cl)cc3)CC2(C)C)s1 (centres undefined) |  | 10 µM (active)
37 | O=C(COC(=O)c1ccc([N+](=O)[O-])cc1Cl)NC(=O)c1ccccc1 | 11.8% (inactive) | 
38 | c1ccc2c(c1)C(=NC1CCCCC1)NC2=NC1CCCCC1 |  | 5.8 µM (active)
39 | Cc1cccc(NC(=O)C2CCN(S(=O)(=O)c3c(C)noc3/C=C/c3ccco3)CC2)c1 |  | inactive
40 | O=C(Nc1ccccc1)C1CCN(C(=O)c2ccc(Br)cc2)CC1 | -6.33% (inactive) | 
41 | O=C1c2cccc3cccc(c23)C(=O)N1CCCCCc1n[nH]c(=S)o1 | -2.52% [at 46.1 µM] (inactive) | 
42 | Cc1cc(C)cc(NC(=O)CCN2C(=O)c3ccccc3C2=O)c1 | -3.01% [at 46.1 µM] (inactive) | 
43 | NN=C(NN=Cc1ccccc1)c1ccccc1 | 3.82% (inactive) | 
44 | COc1ccc(NC(=O)N2CCCC2C(=O)NCc2ccccc2Cl)cc1 (centres undefined) |  | inactive
45 | COc1ccc(OC)c(NC(=O)COC(=O)Cc2ccsc2)c1 |  | inactive
46 | CN(C(=O)CC1C(=O)NCCN1Cc1ccc2ccccc2c1)C1CCOCC1 (centres undefined) | 18.8% (inactive) | 
47 | O=C(OCC(=O)N1CCCCCC1)c1ccc(Br)c(S(=O)(=O)N2CCOCC2)c1 | -2.16% (inactive) | 
48 | CCOc1ccc(NC(=O)C(C)N2C(=O)c3ccccc3C2=O)cc1 (centres undefined) | 3.67% (inactive) | 
49 | CCN1/C(=C/c2ccc3ccc(C)cc3[n+]2CC)Sc2ccccc21 |  | 5.01 µM (active)
50 | CN(C)C(=O)CCc1ccc2c3c([nH]c2c1)[C@]1(CCC2CCCC2)[C@@H](C(=O)N2CCOCC2)C[C@H](CC(=O)NCc2ccco2)C(=O)N1CC3 | 2.09% (inactive) | 
51 | CN(C)CCCNC(=O)/C=C/c1ccc(OCc2c(F)cccc2Cl)cc1 |  | 3.98 µM (active)
52 | O=C1C(=O)N(CCN2CCOCC2)[C@@H](c2ccccn2)/C1=C(/O)c1ccc(F)cc1 | 1.86% (inactive) | 

Row | SMILES | activity change, negative = inhibition | Potency
53 | CC(C)CC(=O)Nc1ccc(Cc2ccncc2)cc1 | 7.63% [at 46.1 µM] (inactive) | 
54 | COc1ccc(CCNC(=O)c2ccccc2OCc2ccccc2)cc1 | -30% (inactive) | 
55 | O=C(Nc1cc(S(=O)(=O)N2CCOCC2)ccc1N1CCOCC1)c1c(F)cccc1Cl | 3.28% (inactive) | 
56 | COc1ccc(/C=C/C(=O)NC(=S)N2CCCC(C(N)=O)C2)cc1 (centres undefined) | -0.358% [at 46.1 µM] (inactive) | 
57 | COc1ccc(CCn2ccc(O)c(Cc3ccc(Cl)cc3Cl)c2=O)cc1OC |  | 3.98 µM (active)
58 | CCn1cc(C(=O)O)c(=O)c2c1N=C(C)CC2 | -24% (inactive) | 
59 | COCCOC(=O)C1=C(C)NC(=O)NC1c1cc2c(cc1Br)OCO2 (centres undefined) | 0.203% [at 46.1 µM] (inactive) | 
60 | COc1ccc(C)cc1NC(=S)N1CCOCC1 |  | inactive
61 | CCN(CC)c1ccc(/C=N/Nc2nc(C)cc(=O)[nH]2)cc1 | -19.9% (inactive) | 
62 | COc1ccc(CNC(=O)C2CCN(C(=O)c3ccco3)CC2)cc1 | -12.6% [at 46.1 µM] (inactive) | 
63 | CCOc1ccc(NC(=O)CN(C)C(=O)Cc2sc(C)nc2-c2ccc(F)cc2)cc1OCC | 1.92% (inactive) | 
64 | NC(=O)Cn1cc(/C=N\NS(=O)(=O)c2ccccc2)c2ccccc21 | -7.13% [at 46.1 µM] (inactive) | 
65 | CCCOc1ccc(Cn2ccnc2)cc1[N+](=O)[O-] | 1% (inactive) | 
66 | COc1ccc(-n2nc(C(=O)NCC(=O)N3CCN(c4ccccc4OC)CC3)c3ccccc3c2=O)c(OC)c1 | -3.25% [at 46.1 µM] (inactive) | 
67 | Cc1cccc(NC(=O)C2CCN(C(=O)NC3CCCCC3)CC2)c1 | 6.86% [at 46.1 µM] (inactive) | 
68 | Cc1ccc(-c2cn3cc([N+](=O)[O-])ccc3n2)cc1 |  | 3.66 µM (active)
69 | COc1cc([C@H]2[C@@H]3C(=O)N(c4ccc(F)cc4)C(=O)[C@H]3ON2c2ccccc2)ccc1O | 7.28% (inactive) | 
70 | C[C@]12CC[C@H](O)CC1=CCC1C2CC[C@@]2(C)C1CC[C@@H]2NC(=O)CCC(=O)O (some centres undefined) | 3.4% (inactive) | 
71 | COC(CNC(=O)c1ccc2c(c1)ncn2-c1cc(C)cc(C)c1)OC | 0.48% [at 46.1 µM] (inactive) | 
72 | COc1ccc(CCNC(=O)COC(=O)c2ncc(Cl)c(Cl)c2Cl)cc1OC | -3.32% (inactive) | 
73 | CCOc1ccc(CN2CCCN(C)CC2)cc1 | -2.41% (inactive) | 
74 | CC(C)CC1C(=O)N(Cc2cn(Cc3ccco3)nn2)CCS(=O)(=O)N1Cc1ccc(-c2ccc(Cl)c(Cl)c2)cc1 (centres undefined) |  | 25 µM (active)
75 | COc1ccc(OC)c(C(c2nnnn2C(C)(C)C)N2CCc3ccccc3C2)c1 (centres undefined) |  | 12.6 µM (active)
76 | Cc1ccc(S(=O)(=O)N(CC(=O)NCc2ccco2)c2ccccc2C)cc1 | 22.1% [at 46.1 µM] (inactive) | 
77 | O=C(c1cccc(F)c1)N1CCN(c2ccc([N+](=O)[O-])c(N3CCCCC3)c2)CC1 | -24% (inactive) | 
78 | COc1ccc(C(=O)Nc2ccccc2C(=O)N/N=C/c2ccccc2OC)cc1 | 2.26% (inactive) | 

Row | SMILES | activity change, negative = inhibition | Potency
79 | COc1ccccc1CN1CCNC(=O)C1CC(=O)N(C)CC1CCOCC1 (centres undefined) | 6.02% [at 46.1 µM] (inactive) | 
80 | O=C(Cn1ccc2cc(S(=O)(=O)N3CCCC3)ccc21)NCc1ccccc1 | -13.9% [at 46.1 µM] (inactive) | 
81 | Cc1ccc2[nH]cc(CCCN3C(=O)c4ccccc4C3=O)c2c1 |  | 16.4 µM (active)
82 | Cc1ccc(NC(=O)c2cc(-c3ccc(C)o3)nc3ccccc23)nc1 | -6.53% (inactive) | 
83 | CC(C)CCNC(=O)c1ccc2c(Cl)c3c(nc2c1)CCC3 |  | 10 µM (active)
84 | Cc1ccc(NC(=O)COc2coc(CN3CCc4ccccc4C3)cc2=O)cc1Cl | 13.1% (inactive) | 
85 | O=C(O)[C@@H]1CCCN1c1ncnc2sc3c(c12)CCC3 | -4.19% (inactive) | 
86 | O=S(=O)(Nc1ccccc1)c1ccc(NS(=O)(=O)c2cccs2)cc1 | -21.5% [at 46.1 µM] (inactive) | 
87 | Cc1cc(NC(=O)CSc2ncc(C(F)(F)F)cc2Cl)no1 | 8.87% [at 46.1 µM] (inactive) | 
88 | COC1C(CO)OC(n2cnc3c(=S)nc(N)[nH]c32)C1O (centres undefined) | 21% (inactive) | 
89 | Cc1cc(NC(=O)CCN2CCN(Cc3ccccc3)CC2)ccc1Br | -28.2% (inactive) | 
90 | COc1ccc(CNC(=O)c2cc3c(s2)-c2ccccc2OC3)cc1 |  | 10 µM (active)
91 | COc1ccccc1C1C2=C(COC2=O)Nc2cc3c(cc21)OCO3 (centres undefined) | 5.47% (inactive) | 
92 | O=C(/C=C/c1ccc(F)cc1)NCCNC(=O)/C=C/c1ccc(F)cc1 | -6.93% [at 46.1 µM] (inactive) | 
93 | CC(C)c1ccc(-c2noc(C3CCCN(S(C)(=O)=O)C3)n2)cc1 (centres undefined) | -30.6% (inactive) | 
94 | Cc1ccccc1NC(=S)N(CCCN1CCOCC1)Cc1cccs1 | 18.9% (inactive) | 
95 | CCCc1cc(=O)[nH]c(SCC(=O)Nc2ccc(S(=O)(=O)N3CCCC3)cc2)n1 | -1.04% [at 46.1 µM] (inactive) | 
96 | O=C(Nc1cccc(Cl)c1N1CCOCC1)c1cccnc1 | -10.6% [at 46.1 µM] (inactive) | 
97 | CCOc1ccc(-c2noc(CCC(=O)NC3CCCC3)n2)cc1OC | -10.6% [at 46.1 µM] (inactive) | 
98 | O=C(N/N=C/c1ccoc1)c1ccc(Cl)cc1Cl | -2.57% [at 46.1 µM] (inactive) | 
99 | CN(C)/N=C/c1cn(-c2ccccc2)nc1-c1cccnc1 | 10.5% [at 46.1 µM] (inactive) | 
100 | O=C(NC1(C(F)(F)F)N=C(c2ccccc2)N(C2CCCCC2)C1=O)c1ccccc1F (centres undefined) | -21.3% [at 46.1 µM] (inactive) | 
101 | O=C(NCCc1ccccc1)c1c[nH]c2ccc(F)cc2c1=O | 12.5% [at 46.1 µM] (inactive) | 
102 | CCCC(C(=O)OCCN(CC)CC)(c1ccccc1)c1ccccc1 |  | 10 µM (active)
103 | CCOC(=O)CN(C)Cc1c[nH]c2ccccc12 | -2.54% (inactive) | 
104 | COc1cc(/C=N/NC(=O)c2ccccc2)ccc1OS(=O)(=O)c1ccccc1 |  | 9.2 µM (active)
